This is a sample that favours compounds with a hit; in the whole collection about 19% have one here.
HT1080NT lethal = kills 2HG-producing HT-1080-NT fibrosarcoma cells; HT-1080-NT fibrosarcoma viability, CellTiter-Glo ATP luminescence, 48 h; Potency, µM (highest dose often 46.1 µM), actives largely listed as cytotoxic; 1.6% of 360,000 active; AID 686970;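 note: NT is the 2HG producing partner of a matched IDH1 knockdown line; nearly all actives have a fitted effect of over 55% in size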
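Viability by CellTiter-Glo luminescence after 48 h compound exposure at 37C of HT-1080-NT cells (750/well, RPMI, 5% FBS). % activity scaled between DMSO wells and medium-only wells, then curve-fitted and categorized by curve class.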
KB-3-1 tox = kills parental KB-3-1 adenocarcinoma cells; KB-3-1 viability, CellTiter-Glo ATP luminescence, 72 h; AID 1347075; 1.4% of 400,000 active; Potency, µM (top dose mostly 46.1 µM), usual class: cytotoxic; note: nearly all actives have a fitted effect of over 60% in size
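Viability of parental KB-3-1 cells, measured by CellTiter-Glo luminescence, followed a 72 h incubation at 37 °C with pinned compounds in phenol-red-free DMEM containing 10% FBS.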
DT40 TDP1 CPT = growth inhibition of DT40 Tdp1-/-;hTDP1 cells with camptothecin (screen for TDP1 inhibitors) | chicken DT40 Tdp1-/-;hTDP1 cells + 20 nM CPT, ATP luminescence, 48 h | Potency, µM (series often up to 46.2 µM), hits mostly inhibitors | 12% of 420,000 active | AID 686979; note: nearly all actives have a fitted effect of over 55% in size
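Cell growth measured by CellTiter-Glo luminescence after a minimum 48 h, 37 C compound exposure with 20 nM CPT in Tdp1-knockout DT40 cells stably expressing hTDP1, seeded 400/well; qHTS titration format.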
DT40 TDP1 no CPT = qHTS for Inhibitors of human tyrosyl-DNA phosphodiesterase 1 (TDP1): qHTS in cells in absence of CPT; DT40 Tdp1-/- hTDP1 cells, no CPT, ATP luminescence, 48 h; Potency, µM (top dose mostly 46.2 µM), most hits filed as inhibitors; 15% of 420,000 active; note: nearly all actives have a fitted effect of over 55% in size
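Growth of hTDP1-complemented DT40 Tdp1-knockout cells is measured by ATP luminescence after at least 48 hr compound exposure at 37 °C, with DMSO substituting for the 20 nM CPT used in the parallel screen.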
KB-V1 cytotox = kills drug-selected multidrug resistant KB-V1 cells; KB-V1 MDR cells viability, CellTiter-Glo, 72 h; Potency, µM (highest dose often 46.1 µM), most hits filed as cytotoxic; 3.4% of 400,000 active; AID 1347076; note: nearly all actives have a fitted effect of over 60% in size
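qHTS viability screen in drug-selected KB-V1 MDR cells: 72 h compound treatment at 37 degrees C, ATP luminescence end point.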
HT1080 IDH1KD tx = kills HT-1080 cells with IDH1 knockdown; Potency, µM (titrated, usually from 46.1 µM), most hits filed as cytotoxic; 2% of 360,000 active; HT-1080 IDH1 knockdown viability, ATP luminescence, 48 h; AID 686971
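Cytotoxicity counter-line: IDH1KD HT-1080, 48 h, CellTiter-Glo. Curves classed by r2, magnitude and activity.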
Hits are given with their value; – = inactive; ? = inconclusive; · = not tested or not shown. Calls come from the whole dose curve; as a rule, active = well fitted curve in the direction sought with a large enough effect; inconclusive = small, poorly fitted or top-dose-only effect, or another doubt; inactive = no such curve, though single readings can be large; an effect the other way counts as inactive or inconclusive.

SMILES	HT1080NT lethal	KB-3-1 tox	DT40 TDP1 CPT	DT40 TDP1 no CPT	KB-V1 cytotox	HT1080 IDH1KD tx
COCCNC(=O)C(OC(=O)C1=Cc2ccccc2OC1)C(C)C (configuration not stated)	–	–	–	–	–	–
COc1ccc(NC(=O)CN2CCN(CC(=O)Nc3ccccc3F)CC2)c(OC)c1	–	–	23.1µM	?	–	–
O=C(/C(Br)=C/Nc1cc(Cl)ccc1Cl)C(F)(F)F	–	–	21µM	15µM	–	–
COc1ccc2oc(C(=O)CCC(=O)O)c(N)c2c1	–	–	–	–	–	–
O=c1[nH]c(C2CCCN(S(=O)(=O)c3ccc(F)cc3)C2)nc2c1nnn2Cc1ccc(F)cc1 (configuration not stated)	–	–	–	?	–	–
CCCCN(c1ccccc1)c1ncnc2c1cnn2-c1ccc(Cl)cc1	·	–	16µM	18µM	–	·
CC(C)Oc1ccc(C(CCN)C2CCCCC2)cc1 (configuration not stated)	15µM	?	13µM	8.2µM	16µM	15µM
CC(=O)c1c(O)cc(C)n(Nc2nc(C)cc(C)n2)c1=O	?	–	18.4µM	?	–	–
COc1ccc(C2=C(Nc3ccc(C)cc3C)c3ccccc3C2=O)cc1	·	–	13µM	?	–	·
Cc1ccc(NC(=O)NCC2CC2(Cl)Cl)cc1 (configuration not stated)	–	–	–	–	–	–
O=S(=O)(c1ccccc1F)N1CCN(c2nc(-c3cccnc3)nc3ccccc23)CC1	–	–	?	21µM	?	–
CC(C)NC(=O)[C@@H]1C[C@@H](Sc2ccccn2)CN1C1CCN(C)CC1	·	·	–	–	·	·
CCOc1ccc(N2C(=O)CC(N3CCN(c4ccc(C(=O)c5ccncc5)cc4)CC3)C2=O)cc1 (configuration not stated)	–	–	?	20.6µM	–	–
Cc1ccccc1NC(=S)N(Cc1ccccc1)Cc1cccnc1	–	–	–	–	?	–
Cc1ccc(-n2nc(C)c3c(C)c(CCC(=O)NCc4ccccc4Cl)c(C)nc32)cc1C	·	–	–	?	–	·
Cc1ccc2c(c1)N(C(=O)CCC(=O)N1CCN(c3ccccn3)CC1)CC(C)O2 (configuration not stated)	–	–	?	?	–	–
CCOC(=O)Cc1cc(C(=O)Nc2ccc(Br)cc2)sc1-c1ccc(C)cc1	·	–	?	20.6µM	–	·
COC(=O)c1ccc(CC2(C)C(=O)Nc3ccc(-c4cccc(C(F)(F)F)c4)cc32)o1 (configuration not stated)	?	?	?	16µM	?	?
O=C(Nc1cccc(-c2nc3ccccc3o2)c1)c1ccc(-c2ccc(Br)cc2)o1	·	–	?	10µM	–	·
Cc1nnc(NC(=O)CSc2nc3[nH]ncc3c(=O)[nH]2)s1	–	–	?	14.6µM	–	–
COc1cccc(NC(=O)[C@@H](NC(=O)N2CCn3c2nc2ccccc23)C(C)C)c1	–	?	–	13µM	–	?
O=c1c2cnn(-c3ccc(Cl)cc3)c2ncn1Cc1cccc(C(F)(F)F)c1	·	–	–	?	–	·
NC(=S)N/N=C/c1c[nH]c2ccccc12	–	–	–	–	–	–
Cn1nc(CC(=O)Nc2ccc3c(c2)CCC3)c2ccccc2c1=O	–	–	3.26µM	1.64µM	–	2.91µM
Cc1ccc(-c2cn3nc(N4CCCC(C(=O)Nc5ccc(F)cc5)C4)sc3n2)cc1 (configuration not stated)	·	–	16.4µM	18.4µM	–	·
O=C(N/N=C/C(Br)=C/c1ccccc1)NC1CCCCC1	?	–	9.2µM	14.6µM	–	?

Source: PubChem BioAssay (National Center for Advancing Translational Sciences (NCATS))
